About 83,000 compounds went through this panel and 20% of them were active in at least one assay; those are over-represented in the sample as a whole.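 The test compound was applied at a single concentration to cells in 96-well plates for 48 hours, and percent growth was recorded.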 Values without a mark were called inactive. Calls of active or inactive are those of the source. The calls were made as follows: active = growth percent below 10; inactive = the rest.
System: HCT-116 colon
Assay: NCI-60 one-dose screen, 48 h (100 = growth as untreated, 0 = no growth, -100 = all killed)
Conditions: 10 µM unless noted

Q: For N#Cc1ccc(NC(=O)Nc2nc3ccc(OC(F)(F)F)cc3s2)cc1, which growth is on record?
A: -3.77% (active)

Q: CC(=O)Nc1nonc1-c1nc2ccccc2n1Cc1ccc(C(C)(C)C)cc1 was tested. Which growth did it give?
A: 66.9%

Q: Which growth does the source give for Cc1nn(-c2ccc(Cl)cc2)c(=O)n1CCN1CCOCC1 here?
A: 29.5%

Q: Which growth does the source give for O=C(O)Cn1ccc2ccccc21 here?
A: 96.9%

Q: How did the growth turn out when SCc1ccc(CS)cc1 was run?
A: 100%

Q: For Oc1ccc(-c2cnc(-c3ccccc3)[nH]2)c(O)c1, which growth is on record?
A: 78.6%

Q: With Fc1cc(-c2nnc3sc(-c4ccc(Cl)cc4)nn23)c(Cl)cc1Cl as the molecule, how does the growth read?
A: 94.6%

Q: For CCCOC(=O)C1c2cc3c(cc2CC(C)C1C(=O)OCCC)OCO3 (stereo unspecified), which growth is on record?
A: 60.1%

Q: With [Ag].[Ag].[NH-]S(=O)(=O)c1ccc(N=Nc2cc(N=Nc3ccc(S([NH-])(=O)=O)cc3)c3c(NC(=O)C(Cl)Cl)cccc3c2OC(=O)C(Cl)Cl)cc1.[c-]1nccs1.[c-]1nccs1 as the molecule, how does the growth read?
A: 65.4%

Q: For CCc1ccc(Nc2cc(C)c3ccc(O)cc3n2)cc1, which growth is on record?
A: 56.8%

Q: How did the growth turn out when Fc1ccc(-c2nnc(N3CCOCC3)c3ccccc23)cc1 was run?
A: 87.9%

Q: How did the growth turn out when N[C@@H](CO)C(=O)O was run?
A: 103%

Q: Which growth does the source give for COc1ccc2nc(C)cc(Nc3ccccc3O)c2c1 here?
A: 29.9%

Q: Which growth does the source give for Clc1ccc2c(c1)-n1cccc1C(c1ccc3ccccc3c1)=NC2 here?
A: 66.4%

Q: With O=C(C(=O)c1cccnc1)c1cccnc1 as the molecule, how does the growth read?
A: 99.8%

Q: How did the growth turn out when COc1ccc(C2C3CCc4ccccc4C3=NN2C(=O)c2cc(OC)c(OC)c(OC)c2)cc1O (stereo unspecified) was run?
A: 104%
